Screening data deposited in PubChem BioAssay by National Center for Advancing Translational Sciences (NCATS).
Only some compounds are listed: those with a hit (about 1.2% of all), similar ones and a draw of the others.
PI5P4Ka inh: inhibitors of human PI5P4K alpha; max response, %; 330,000 compounds, 1.2% hits; PI5P4Kalpha enzyme, ADP-Glo luminescence, 60 min; active compounds read low; P48426; AID 652105; active means max response of -50% or lower; inconclusive means between -30% and -50%; inactive means -30% or higher; further: value at the top dose of about 77 µM; on the % scale 0 is the no-effect control and ±100 the full control effect
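Luminescence from ADP-Glo served as readout of PI5P4Kalpha activity in a qHTS format. Reaction: enzyme, substrate, compound, ATP at 5 microM final, 60 min at RT.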
Tb PGK inh: blocks T. brucei phosphoglycerate kinase; P07378; PGK/GAPDH coupled, Kinase-Glo luminescence, 60 min; Potency, µM (doses to about 57.5 µM), inactives show top-dose activity change, negative = inhibition, hits mostly inhibitors; 380,000 compounds, 0.043% hits; AID 602233; further: potency means the concentration at half of the fitted maximal effect; on the % scale 0 is the no-effect control and ±100 the full control effect; nearly all actives have a fitted effect of over 60% in size
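Recombinant glycosomal PGK reaction used 1,3-bisphosphoglycerate generated in-well by GAPDH (100nM final) in 100mM TEA pH 7.6, 5mM MgCl2, 0.01% Tween-20. After 60 minutes at room temperature, ATP was read by Kinase-Glo Plus luminescence end-point.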
GCN5L2 inh-1: GCN5L2 (KAT2A) acetyltransferase inhibition | Q92830 | GCN5L2 HAT assay, ThioGlo1 CoA-SH fluorescence | Potency, µM (series often up to 58.9 µM), without a hit: at the highest dose activity change, negative = inhibition, hits mostly inhibitors | 390,000 compounds, 0.21% hits | AID 504327; further: potency means the concentration at half of the fitted maximal effect; on the % scale 0 is the no-effect control and ±100 the full control effect
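Titration-based screen in which CoA formation is detected via maleimide probe ThioGlo1 (50uM) turning fluorescent on thiol reaction; substrates H3(1-25) 75uM and acetyl-CoA 70uM, GCN5L2 20nM, 20 min incubation at room temperature.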
PI4K2A block: PI4K2A (human) kinase inhibition | Q9BTU6 | purified PI4K2A, ADP-Glo luminescence, 1 h; active compounds read low | activity change, negative = inhibition, % at 76.9 µM | 420,000 compounds, 0.13% hits | AID 1346378; in the data active means activity change below about -50%; inconclusive means mostly about -30% to -49%;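 further: -100% = wells without enzyme as full effect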
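In this quantitative HTS, ADP production by PI4K2A was quantified luminescently after 1 h at ambient temperature; 100 microM adenosine served as plate-quality control.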
RGS12 GoLoco inh-1: RGS12 GoLoco-Gai1 interaction inhibition. P63096. Gai1:RGS12 GoLoco peptide FP, rhodamine, 10 min. Potency, µM (doses to about 61.6 µM), without a hit: at the highest dose activity, negative = inhibition, usual class: inhibitors. 230,000 compounds, 0.44% hits; active means well fitted inhibition curve with a large enough effect, not every such curve was filed as active; inactive means no such curve, though single readings can be large or run the other way; further: potency means the concentration at half of the fitted maximal effect; on the % scale 0 is the no-effect control and ±100 the full control effect; nearly all actives have a fitted effect of over 30% in size
Target sequence (P63096 whole entry, looked up): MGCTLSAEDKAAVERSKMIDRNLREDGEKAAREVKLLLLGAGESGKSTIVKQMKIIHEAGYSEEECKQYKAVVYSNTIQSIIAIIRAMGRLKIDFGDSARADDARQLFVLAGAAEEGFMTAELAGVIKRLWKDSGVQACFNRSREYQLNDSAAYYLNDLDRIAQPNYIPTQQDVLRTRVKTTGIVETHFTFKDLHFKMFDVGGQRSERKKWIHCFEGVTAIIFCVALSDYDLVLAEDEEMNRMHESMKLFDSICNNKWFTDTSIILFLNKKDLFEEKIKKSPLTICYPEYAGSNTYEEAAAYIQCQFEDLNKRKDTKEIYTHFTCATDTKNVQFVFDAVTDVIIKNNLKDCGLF
Pin1 inh: inhibitors of human Pin1; Q13526; Pin1 FP peptide displacement, HiFluor488, 10 min; Potency, µM (highest dose often 115 µM), for inactives: top-dose activity, negative = inhibition, hits mostly inhibitors; 390,000 compounds, 0.009% hits; AID 504891; active means well fitted inhibition curve with a large enough effect in the polarisation, with a control signal flat, not every such curve was filed as active; inconclusive means small, poorly fitted or top-dose-only effect, or effect the other way, or a change in a side signal; inactive means no such curve, though single readings can be large or run the other way; the % refers to the polarisation; further: potency means the concentration at half of the fitted maximal effect; on the % scale 0 is the no-effect control and ±100 the full control effect
Target sequence (Q13526 whole entry, looked up): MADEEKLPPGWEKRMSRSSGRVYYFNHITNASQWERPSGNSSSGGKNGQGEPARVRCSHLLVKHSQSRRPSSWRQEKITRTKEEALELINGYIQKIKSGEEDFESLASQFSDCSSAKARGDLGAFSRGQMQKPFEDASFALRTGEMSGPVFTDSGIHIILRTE
RGS12 GoLoco inh-2: confirmation of human RGS12 GoLoco motif inhibitors | shares compounds with RGS12 GoLoco inh-1 | Gai1/rhodamine-RGS12 GoLoco peptide fluorescence polarization | Potency, µM (series often up to 57.1 µM), without a hit: top-dose activity, negative = inhibition, most hits filed as inhibitors | 110 compounds, 50% hits | AID 2390
GCN5L2 inh-2: human KAT2A HAT inhibition, hit confirmation | 140 compounds, 70% hits | Potency, µM, hits mostly inhibitors | AID 588347 | shares compounds with GCN5L2 inh-1 | GCN5L2 HAT, ThioGlo1 CoA fluorescence, 20 min
ADP-Glo interf: ADP-Glo luciferase interference, PI5P4K counter-screen. shares compounds with PI5P4Ka inh. ADP-Glo detection counter-screen, luciferase luminescence, no enzyme. Potency, µM (highest dose often 76.9 µM), without a hit: at the top dose activity change, negative = inhibition, most hits filed as inhibitors. 1,100 tested, under 10 active
An asterisk follows results filed as active; i = inactive; u = inconclusive; x = not tested or not shown; ! = not active in a repeat; [ ] = dose if it differs, or a comment. Unless noted, the call rests on the fitted dose curve; in most records, active means well fitted curve in the direction sought with a large enough effect; inconclusive means small, poorly fitted or top-dose-only effect, or another doubt; inactive means no such curve, though single readings can be large; an effect the other way counts as inactive or inconclusive.

SMILES | PI5P4Ka inh | Tb PGK inh | GCN5L2 inh-1 | PI4K2A block | RGS12 GoLoco inh-1 | Pin1 inh | others
O=C1OC(c2cc(I)c(O)c(I)c2)(c2cc(I)c(O)c(I)c2)c2ccccc21 | x | x | 8.91µM* | x | -49.6% | x
C[C@H](NC(=O)[C@@H](N)Cc1ccc(O)cc1)C(=O)NCC(=O)N(C)[C@@H](Cc1ccccc1)C(=O)N[C@H](CO)CCS(C)=O (stereo partly drawn) | x | x | -3.1% | x | 16.4% | x
COc1ccc2c(c1OC)C(=O)OC2C1c2cc3c(cc2CCN1C)OCO3 (stereo not drawn) | -3.0 | -4.7% | u | 2.7 | 20µM*! | 0.1% | RGS12 GoLoco inh-2=1.5%
CN(C)C1C(=O)C(C(N)=O)=C(O)[C@@]2(O)C(=O)C3=C(O)c4c(O)cccc4[C@@](C)(O)C3[C@H](O)C12 (stereo partly drawn) | x | x | u | x | -18.6% | x
CCOC(=O)c1ncn2c1[C@H]1CCCN1C(=O)c1cc(OC)ccc1-2 | x | x | 8.2%[0.501 µM] | x | 5.8% | x
Cc1cc2c(C(F)(F)F)cc(=O)oc2c2c1NCCC2 | x | -10.2% | 3.5% | -5.1 | 1.8% | u
COCCNC(=O)Cn1cc(C(=O)c2ccccc2F)c2ccccc21 | -5.6 | 9.7% | -16.1% | 1.9 | x | -4.7%
CC[C@@]1(O)CC(O)c2c(cc3c(c2O)C(=O)c2c(O)ccc(O)c2C3=O)C1C(=O)OC (stereo partly drawn) | x | x | -3.2% | x | 2.82µM* | x | RGS12 GoLoco inh-2=5.01µM*
C[N+]1([O-])[C@@H]2CC(OC(=O)[C@H](CO)c3ccccc3)C[C@H]1[C@@H]1O[C@@H]12 (stereo partly drawn) | -59.3* | -5.2% | 2.9% | 4.9 | x | -2.4%
Cn1cc(C=C2C(=O)NC(=O)NC2=O)c2ccccc21 | -24.3 | -9.6% | -21.3% | -1.2 | x | u
Cn1sc(Cl)cc1=O | x | x | -10.8% | x | x | x
O=C(CCN1CC2CCC(CC2)C1)c1cccs1 | 13.8 | -7.0% | x | 1.6 | 4.4%[14.2 µM] | 4.3%
CCC(CO)(C(=O)OC1C[N+]2(C)CCC1CC2)c1ccccc1 (stereo not drawn) | 0.1 | i | -7.1% | -1.5 | 15.8µM* | -2.1% | RGS12 GoLoco inh-2=15.8µM*
COc1ccc(-c2cc(=NCC(=O)O)c3ccccc3o2)cc1 | 1.6 | -4.4% | u | -2.2 | x | 4.4% | GCN5L2 inh-2=32.4*
C[C@]12CC[C@H]3[C@@H](CCC4=CC(=O)CC[C@@H]43)[C@@H]1CC[C@@H]2OC(=O)CCC1CCCCC1 | x | x | x | -1.2 | x | x
C=C(C)C1CNC(C(=O)O)C1CC(=O)O (stereo not drawn) | x | x | x | x | 0.0% | x
Oc1ccc2c3c1OC1C(O)CC[C@]4(O)C(C2)N(CC2CCC2)CC[C@]314 (stereo partly drawn) | x | x | -2.2% | x | 28.2µM* | x | RGS12 GoLoco inh-2=1.2%
O=C1NC(=O)C(=Cc2ccccc2Oc2ccc(F)cc2)C(=O)N1 | u | -8.5% | -2.0% | u | 18.8% | -8.5%
CC(=O)N1CN(C(C)=O)CN(C(C)=O)C1 | 0.3 | 4.9% | -1.3% | 0.4 | 2.3% | -11.1%
CCCC[N+]12CCC(CC1)C(C(=O)c1cccs1)C2 (stereo not drawn) | -1.5 | 1.6% | 2.7% | -3.8 | 6.31µM* | -0.8% | RGS12 GoLoco inh-2=15.8µM*
COc1ccc(C(=O)C2CCCN(Cc3ccon3)C2)c(OC)c1 (stereo not drawn) | -83.6* | -14.5% | -9.0% | 1.0 | -0.8% | -8.5% | ADP-Glo interf=1.7%
N#CC1c2ccccc2-n2nncc2CN1Cc1cc(Cl)cc(Cl)c1 (stereo not drawn) | -59.6* | 8.3% | x | 3.4 | x | u | ADP-Glo interf=-8.8%
Oc1ccc2c3c1OC1C(O)CC[C@@]4(O)[C@@H](C2)N(CC2CCC2)CC[C@]314 (stereo partly drawn) | x | x | 0.2% | x | 5.6% | x
Cc1cc(O)c2c(c1)C(=O)[C@@]13C(=C2O)C(=O)[C@H]2C(O)[C@@H]1[C@H]1C(O)[C@@H]3C(=O)C3=C(O)c4c(O)cc(C)cc4C(=O)[C@@]312 (stereo partly drawn) | x | x | x | -75.8* | x | x
CN1C(=O)C(=Cc2ccccc2Oc2ccc(Cl)c(F)c2)C(=O)N(C)C1=O | -52.2* | 1.9% | -3.3% | -15.2 | -27.0% | 4.4%
O=c1ccc2cc(O[C@@H]3O[C@@H](CO)[C@H](O)[C@@H](O)[C@@H]3O)c(O)cc2o1 | -0.4 | -1.0% | 22.4µM* | 5.4 | x | -0.3%
